Only some compounds are listed: those with a hit (about 0.8% of all), similar ones and a draw of the others.
TDP1 inh – TDP1 (human) enzyme inhibition | recombinant TDP1, AlphaScreen DNA substrate cleavage | Potency, µM (top dose mostly 130 µM), for the others: at the top dose activity change, negative = inhibition, usual class: inhibitors | 0.28% of 350,000 active | AID 485290 | Q9NUW8; further: potency means the concentration at half of the fitted maximal effect; nearly all actives have a fitted effect of over 40% in size
Target sequence (Q9NUW8 whole entry, looked up): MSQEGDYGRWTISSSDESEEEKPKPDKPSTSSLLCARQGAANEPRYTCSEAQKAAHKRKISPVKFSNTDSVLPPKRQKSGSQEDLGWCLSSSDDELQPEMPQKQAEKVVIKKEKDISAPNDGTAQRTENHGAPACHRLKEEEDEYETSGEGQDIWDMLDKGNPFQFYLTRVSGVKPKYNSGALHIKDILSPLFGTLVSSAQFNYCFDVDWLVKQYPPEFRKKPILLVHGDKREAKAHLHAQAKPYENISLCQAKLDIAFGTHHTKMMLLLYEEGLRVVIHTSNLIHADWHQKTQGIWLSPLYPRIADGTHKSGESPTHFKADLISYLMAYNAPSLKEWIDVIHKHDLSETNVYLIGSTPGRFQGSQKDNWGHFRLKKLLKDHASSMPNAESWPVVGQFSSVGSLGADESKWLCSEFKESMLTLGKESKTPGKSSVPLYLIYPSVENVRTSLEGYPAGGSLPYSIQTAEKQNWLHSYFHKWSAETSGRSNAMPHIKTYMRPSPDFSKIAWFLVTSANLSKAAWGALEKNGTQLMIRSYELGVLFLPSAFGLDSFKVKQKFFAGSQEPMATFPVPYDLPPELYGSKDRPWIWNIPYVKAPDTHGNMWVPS
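Recombinant human Tdp1 (E. coli-expressed, 1 nM final) preincubated with compounds 15 min at room temperature, then 5'-biotin/3'-phosphotyrosine-FITC DNA substrate (15 nM final) added for 5 min. AlphaScreen beads (10 ug/ml final) added 10 min; cleavage lowers signal.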
APEX1 inh – inhibitors of human APE1 endonuclease | recombinant APE1, TAMRA/BHQ-2 abasic DNA cleavage fluorescence | Potency, µM (titrated, usually from 65.8 µM), for the others: at the highest dose activity change, negative = inhibition, most hits filed as inhibitors | 0.35% of 350,000 active;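 further: potency means the concentration at half of the fitted maximal effect; plate controls were vehicle for no effect and reference inhibitor for full effect; nearly all actives have a fitted effect of over 55% in size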
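Incision of a quenched TAMRA/BHQ-2 THF abasic-site duplex (50 nM) by 0.75 nM APE1, after 15 min compound preincubation, measured as fluorescence increase over three 60 s reads. Values normalized to buffer, DMSO and NSC13755 control wells.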
Tb PFK block – inhibitors of T. brucei phosphofructokinase; O15648; T. brucei PFK, ADP-Glo luminescence; Potency, µM (series often up to 57.5 µM), for inactives: at the top dose activity, negative = inhibition, most hits filed as inhibitors; 0.17% of 330,000 active; AID 485367;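 further: potency means the concentration at half of the fitted maximal effect; 0% = uninhibited 1x PFK enzyme wells and -100% = no-enzyme wells; nearly all actives have a fitted effect of over 60% in size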
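1.25 nM PFK with 0.5 mM F6P and 0.1 mM ATP in 0.1 M TEA pH 8.0, 5 mM MgCl2, incubated 45 min at room temperature; ADP measured by ADP-Glo luminescence; compounds titrated up to 57 uM.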
FEN1 inh – blocks human flap endonuclease 1 | Recombinant FEN1 flap cleavage, fluorescence, 15 min | 0.35% of 390,000 active | P39748 | Potency, µM (series often up to 114 µM), for the others: top-dose activity change, negative = inhibition, usual class: inhibitors; further: potency means the concentration at half of the fitted maximal effect; nearly all actives have a fitted effect of over 65% in size
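With each library titrated from low to high concentration, compounds met 10 nM FEN1 for 15 min at room temperature before 50 nM substrate was added; readings at 0 and 15 min fed four-parameter Hill curve fits.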
Tb PGK inh – T. brucei PGK inhibition; PGK/GAPDH coupled, Kinase-Glo luminescence, 60 min; Potency, µM (series often up to 57.5 µM), inactives show top-dose activity change, negative = inhibition, most hits filed as inhibitors; 0.043% of 380,000 active; AID 602233; further: potency means the concentration at half of the fitted maximal effect; nearly all actives have a fitted effect of over 60% in size
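Luminescent ATP detection (Kinase-Glo Plus) follows a 60-minute room-temperature incubation, with wells lacking PGK as controls. Buffer: 100 mM TEA (pH 7.6), 5 mM MgCl2, 0.01% Tween-20. Coupling enzyme GAPDH (100 nM final) supplies unstable 1,3-BPG in-well.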
PI4K2A inh – inhibitors of human PI4K2A; Q9BTU6; purified PI4K2A, ADP-Glo luminescence, 1 h; active compounds read low; activity change, negative = inhibition, % at 76.9 µM; 0.13% of 420,000 active; in the data active means activity change below about -50%; inconclusive means mostly about -30% to -49%;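 further: -100% = wells without enzyme as full effect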
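Compounds are screened against recombinant PI4K2A using PI as substrate and ATP, the latter dispensed at 300 microM. Reactions run one hour at ambient temperature before ADP-Glo detection; full inhibition defined by wells lacking enzyme.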
* marks the source's active call; other numbers are inactive results; i = inactive; u = inconclusive; x = no result shown; ! = a repeat was not active. Unless noted, the call rests on the fitted dose curve; in most records, active means well fitted curve in the direction sought with a large enough effect; inconclusive means small, poorly fitted or top-dose-only effect, or another doubt; inactive means no such curve, though single readings can be large; an effect the other way counts as inactive or inconclusive. Unless noted, on the % scale 0 is the no-effect control and ±100 the full control effect.

SMILES | TDP1 inh | APEX1 inh | Tb PFK block | FEN1 inh | Tb PGK inh | PI4K2A inh
COc1ccc(/C=C2\C(=O)NC(=S)N(C)C2=O)cc1C | x | 1.4% | -4.1% | 50.1µM* | 10µM* | u
N#CC(C#N)=NNc1ccc(S(N)(=O)=O)cc1 | x | u | -2.8% | 39.8µM* | u | -16.6
COc1cc(C[C@@H](C)N)c(OC)cc1Br | x | x | x | x | x | i
Nc1ncnc2c1ncn2[C@@H]1O[C@H](COP(=O)(O)CP(=O)(O)O)[C@@H](O)[C@H]1O | 2.4% | 4.4% | x | -12.2% | -7.1% | -54.2*
CCCCOC(=O)C1=C(N)OC2=C(C(=O)CC(C)(C)C2)[C@]12C(=O)N(C)c1ccccc12 | 2.4% | 0.2% | 2.6% | 0.4% | i | 3.7
O=C(O)CC1OCC=C2CN3CCC45C6=CC(=O)C(=O)C([N+](=O)[O-])=C6NC4C1C2CC35 (configuration not stated) | -0.6% | -4.0% | -16.7% | -67.2% | u | -60.9*
Cc1ccc(OCC(=O)N2CCN(C)CC2)c(Br)c1 | 9.3% | -2.2% | -2.7% | -4.0% | -3.8% | 0.1
Nc1cccc2ccccc12 | 18.3% | u | x | x | x | x
CN1/C(=C\C=C\C2=[N+](C)c3ccc4ccccc4c3C2(C)C)C(C)(C)c2ccccc21 | 11.5% | 28.2µM* | -24.7% | x | x | x
COc1cc(O)c(C(=O)O)c(-c2cc(O)c(O)cc2C)c1 | x | 20µM* | u | u | -17.2% | -8.2
Oc1c(Br)c(Br)c(Br)c(Br)c1Br | 4.0% | 2.9% | -24.0% | 50.1µM* | u | 1.4
Cc1nn(C(C)(C)C)c(C)c1/C=N/OC(=O)Nc1ccc(Cl)c(Cl)c1 | 6.3% | 0.1% | 16.9µM* | -6.9% | i | -2.6
CCCCCCn1c(=O)c(C(=O)Nc2nnc(C)s2)c(O)c2ccccc21 | 1.2% | -1.7% | 0.1% | x | x | x
O=C1CC2OCC=C3CN4CCC56c7cc([N+](=O)[O-])ccc7N1C5C2C3CC46 (configuration not stated) | 5.0% | -8.7% | -3.0% | 2.0% | -3.6% | -5.9
CCOC(=O)c1nc2ccccc2c(=O)n1-c1ccc(C)cc1C | 0.0% | 3.9% | 0.2% | -14.0% | -1.6% | 2.1
Cc1ccc(OCCOc2cccc(C=C3C(=O)NC(=O)NC3=O)c2)c(C)c1 | 79.4µM* | 41.4% | 3.3% | u | -2.2% | u
Cc1ccc(-n2sc3ccccc3c2=O)cc1 | 6.5% | 4.5% | 9.53µM* | -18.4% | 3.4% | -8.1
CN1/C(=C\C=C2C(=O)NC(=O)NC2=O)C(C)(C)c2ccccc21 | 4.9% | 2.7% | -2.0% | 9.3% | 3.4% | -0.9
CCCCC/C=C\C/C=C\C/C=C\C/C=C\CCCC(=O)NCC(=O)O | 31.6µM*! | u | x | u | x | -25.6
COc1ccc2c(c1)c(C(=O)O)c(C)n2CC(C)C | 4.2% | -3.7% | 0.5% | 9.0% | x | 7.1
Cc1ccc(NC(=O)c2snnc2C)cc1Cl | -2.5% | 6.3% | -4.6% | -2.9% | i | 1.1
COc1ccc(-c2nc3ccccc3c(=O)n2-c2ccc(OC)cc2)cc1 | 3.7% | 24.2% | -4.8% | 10.7% | -5.8% | -3.9
O=C(CCCCl)c1ccc(F)cc1 | x | x | x | x | x | -6.1
CCC(=O)Nc1ccccc1 | x | 24.0% | 4.4% | -2.6% | -8.5% | -2.1
ClCCCN1CCN(c2cccc(Cl)c2)CC1 | x | x | x | x | x | -3.7
SMILES | TDP1 inh | APEX1 inh | Tb PFK block | FEN1 inh | Tb PGK inh | PI4K2A inh
Cc1ccc(C=C2C(Cl)=C(Cl)C(Cl)=C2Cl)cc1 | x | 15.8µM* | u | u | -26.5% | -21.3
O=c1oc2ccccc2c(O)c1C(CC(O)c1ccc(-c2ccc(Br)cc2)cc1)c1ccccc1 (configuration not stated) | x | x | x | x | x | -4.0
C=C1C(=O)O[C@@H]2C[C@@H](C)[C@@H]3C=CC(=O)[C@@]3(C)[C@@H](OC(=O)CC(=O)O[C@H]3[C@@H]4C(=C)C(=O)O[C@@H]4C[C@@H](C)[C@@H]4C=CC(=O)[C@]43C)[C@H]12 | 2.4% | -11.4% | -26.6% | u | u | -69.9*
NC(N)=NC(=O)c1nc(Cl)c(N)nc1N | -5.5% | 39.8µM*! | -0.8% | u | -7.1% | -1.7
CCC(=O)O[C@@H]1C=C2CCC3C(CCC4(C)C3CC[C@@H]4OC(=O)CC)C2CC1 (some centres not stated) | x | x | x | x | x | 3.4
C[C@]12CC[C@H]3[C@@H](CCC4=CC(=O)CC[C@@H]43)[C@@H]1CC[C@@H]2OC(=O)CCc1ccccc1 | x | -4.1% | x | x | x | -2.1
Cc1ccsc1/C=C1\C(=O)NC(=S)N(C)C1=O | 2.1% | -11.4% | -8.3% | 79.4µM* | -14.3% | -21.5
CN1C(=O)/C(=C/c2ccc(Cl)s2)C(=O)NC1=S | -6.1% | -9.4% | 1.8% | -23.7% | -1.8% | -10.5
COc1cc([N+](=O)[O-])c2ncccc2c1[N+](=O)[O-] | x | x | x | x | x | -7.6
CCOc1ccc(NS(=O)(=O)c2ccc(Cl)c(N=Nc3c(O)[nH]c(=S)[nH]c3=O)c2)cc1Br | x | x | x | x | 22.4µM* | -1.1
[Cd+2].[Cl-].[Cl-] | 2.5% | 0.794µM* | x | x | x | x
N#Cc1cn(C2OC(CO)C(O)C2O)c2ncnc(N)c12 (configuration not stated) | x | x | x | -0.4% | i | -51.2*
O=C1C=CC(=O)C(Cl)=C1 | x | 28.2µM* | x | x | x | x
[Hg+][c]1ccccc1 | 10.6% | x | x | 10µM* | x | x
CC1Oc2cc3c(-c4c(O)cc(O)c5c(O)c6c(cc45)OC(C)C(C)C6=O)c(O)cc(O)c3c(O)c2C(=O)C1C (configuration not stated) | 7.6% | u | 4.8% | 14.1µM* | -1.6% | -21.1
[Cl-].[Cl-].[Hg+2] | 35.5µM* | x | x | x | x | x
CCC(CC)(CNC(=O)CCCO)c1cccc(OC)c1 | x | x | x | x | x | 1.0
O=C1NC(=O)C(=Cc2ccc(Sc3ccccc3)o2)C(=O)N1 | -9.8% | 22.0% | -2.1% | u | -1.1% | -23.4
O=C(O)c1ccc(=O)[nH]c1 | x | x | x | x | x | -3.8
O=C(Cl)/C=C/C(=O)Cl | 3.1% | 2.8% | x | x | x | x
O=C(O)c1ccccc1NS(=O)(=O)c1cccc(N=Nc2c(O)[nH]c(=S)[nH]c2=O)c1 | 0.0% | 7.1% | u | -10.3% | -2.8% | -2.1
O=C1NC(=O)N(c2ccc(Cl)cc2)C(=O)/C1=C\c1ccc(Sc2nc3ccccc3[nH]2)o1 | -4.5% | u | -28.6% | 79.4µM* | -21.4% | u
COc1ccc(OC)c([C@@H](O)[C@H](C)N)c1 | x | 0.9% | x | x | x | x
COC(C)(C)CCCC(C)C/C=C/C(C)=C/C(=O)OC(C)C (configuration not stated) | 15.8µM*! | -6.9% | -0.7% | 3.9% | -4.8% | -5.1
CCCCCOC(=O)c1ccccc1C(=O)OCCCCC | 6.5% | 2.7% | x | x | x | x

Screens deposited in PubChem BioAssay by National Center for Advancing Translational Sciences (NCATS).
